The source made the active and inactive calls. The calls were made as follows: active = hit-call score of the fitted dose curve at least 0.9, where 1 is the maximum; inactive = score below 0.9.
Key:
[1] = ATG_CRE_CIS: Attagene CIS-FACTORIAL HepG2 Assay for human cAMP Responsive Element (CRE) binding protein 3 (AID 2282926); conditions: HepG2 CRE cis-reporter, Attagene multiplexed mRNA; actives raise or lower the signal
Outline: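 HepG2 cells transiently transfected with cis-element-driven multiple reporter transcription units; CRE reporter mRNA measured 24 h after dosing by RT-PCR, 6-FAM labelling, HpaI digestion and capillary electrophoresis. Bidirectional fit versus DMSO baseline.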

[2] = ATG_DR4_LXR_CIS: Attagene CIS-FACTORIAL HepG2 Assay for human Liver X Receptor (LXR), DR4 submotif (AID 2282929); conditions: HepG2 Attagene DR4 cis-reporter, mRNA transcription; actives raise or lower the signal
Outline: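 Transiently transfected HepG2 liver cells; cis-regulated reporters; 24 h dosing. RT-PCR plus CE read-out of reporter mRNA. DMSO baseline, bidirectional curve fitting.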

[3] = ATG_AP_1_CIS: Attagene CIS-FACTORIAL HepG2 Assay for human Activator Protein 1 (AP-1) (AID 2282931); conditions: HepG2 Attagene cis-factorial AP-1 reporter mRNA; actives raise or lower the signal
Outline: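 We transfected HepG2 cells transiently with a set of cis-regulated reporter transcription units, dosed them for 24 h, and quantified reporter mRNA via RT-PCR and capillary electrophoresis, scoring gain or loss of signal relative to DMSO.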

[4] = ATG_AP_2_CIS: Attagene CIS-FACTORIAL HepG2 Assay for human Activator Protein 2 (AP-2) (AID 2282932); conditions: HepG2 AP-2 cis-reporter, Attagene transcription factor profiling; actives raise or lower the signal
Outline: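 Step one: transient transfection of HepG2 with reporter transcription units. Step two: 24 h chemical exposure. Step three: RNA extraction, RT-PCR, labelled fragment analysis by capillary electrophoresis; DMSO serves as baseline.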

[5] = target: Transcription factor E2F1 (Homo sapiens) (UniProt Q01094); assay: ATG_E2F_CIS: Attagene CIS-FACTORIAL HepG2 Assay for human E2F Transcription Factor 1 (AID 2282935); conditions: HepG2 Attagene cis-reporter, E2F reporter RNA transcripts; actives raise or lower the signal
Outline: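 Total RNA from 24 h-treated, reporter-transfected HepG2 cells undergoes DNase I treatment, oligo(dT) reverse transcription, PCR and 6-FAM primer extension before capillary electrophoresis.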

[6] = ATG_M_61_CIS: Attagene CIS-FACTORIAL HepG2 Assay for M61 Transcription Factor (Internal Marker) (AID 2282937); conditions: HepG2 Attagene CIS-FACTORIAL M61 internal marker reporter; actives raise or lower the signal
Outline: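 Multiplexed reporter mRNA assay, HepG2 human hepatoma cells, 24 h treatment. Signal: FAM-labelled, HpaI-digested RT-PCR fragments by CE. Fit: bidirectional, baseline DMSO.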

[7] = ATG_EGR_CIS: Attagene CIS-FACTORIAL HepG2 Assay for human Early Growth Response 1 (EGR1) (AID 2282938); conditions: HepG2 Attagene CIS-FACTORIAL EGR reporter mRNA; actives raise or lower the signal
Outline: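 Multiplexed cis-reporter system in human hepatoma HepG2 cells, transiently transfected. Cells are dosed for 24 h; reporter transcripts are amplified, fluorescently tagged and sized by capillary electrophoresis, with DMSO as negative control.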

[8] = ATG_M_19_CIS: Attagene CIS-FACTORIAL HepG2 Assay for M19 Transcription Factor (Internal Marker) (AID 2282939); conditions: HepG2 Attagene CIS-FACTORIAL M19 internal marker reporter; actives raise or lower the signal
Outline: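 Transfect HepG2 with MRTU reporter library → dose chemical, 24 h → isolate total RNA, reverse-transcribe with oligo(dT) → PCR, 6-FAM label, HpaI cut (2 h, 37 C) → capillary electrophoresis. Bidirectional fit vs DMSO.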

[9] = ATG_Ets_CIS: Attagene CIS-FACTORIAL HepG2 Assay for human Erythroblast Transformation Specific (ETS) (AID 2282941); conditions: HepG2 ETS cis-reporter transcription, actives raise or lower the signal
Outline: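 After transient cis-reporter transfection, HepG2 cells receive test chemical for 24 h. Reporter mRNA levels, measured by RT-PCR and capillary electrophoresis fluorescence, are analysed bidirectionally relative to the DMSO baseline.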

[10] = target: Hepatocyte nuclear factor 3-beta (Homo sapiens) (UniProt Q9Y261); assay: ATG_FoxA2_CIS: Attagene CIS-FACTORIAL HepG2 Assay for human Forkhead box A2 (FOXA2) (AID 2282942); conditions: HepG2 cis-reporter transcription factor activity, 24 h; actives raise or lower the signal
Outline: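 Multiplexed cis-element reporter assay in transiently transfected HepG2. Twenty-four hours post-dosing, RNA was reverse-transcribed, amplified, FAM-labelled, HpaI-digested and separated by CE. Activity gain or loss relative to DMSO.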

[11] = ATG_GATA_CIS: Attagene CIS-FACTORIAL HepG2 Assay for human GATA Binding Protein (AID 2282944); conditions: HepG2 GATA cis-element reporter, Attagene multiplex mRNA; actives raise or lower the signal
Outline: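 Transient MRTU transfection, HepG2, 24 h compound exposure. Total RNA → oligo(dT) RT → PCR → 6-FAM primer extension → HpaI cut → CE. Bidirectional fit vs DMSO.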

[12] = ATG_GLI_CIS: Attagene CIS-FACTORIAL HepG2 Assay for human Zinc Finger Protein GLI1 (AID 2282945); conditions: HepG2, Attagene cis-factorial reporter mRNA, GLI element; actives raise or lower the signal
Outline: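 Bidirectional curve fits relative to DMSO, using reporter mRNA levels from RT-PCR plus capillary electrophoresis. Cells were HepG2 transiently carrying cis-regulated reporter constructs, harvested 24 h after dosing.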

[13] = ATG_ISRE_CIS: Attagene CIS-FACTORIAL HepG2 Assay for human Interferon Regulatory Factor 1 (IRF1) binding to an Interferon-Stimulated Response Element (ISRE) (AID 2282948); conditions: HepG2 ISRE cis-reporter (Attagene), mRNA transcription readout; actives raise or lower the signal
Outline: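 Quantitation relies on labelled RT-PCR fragments separated by capillary electrophoresis. Human HepG2 cells bearing cis-promoter reporter constructs were treated 24 h; DMSO served as baseline for bidirectional fitting.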

[14] = ATG_M_32_CIS: Attagene CIS-FACTORIAL HepG2 Assay for M32 Transcription Factor (Internal Marker) (AID 2282949); conditions: HepG2 Attagene cis-factorial M32 reporter, mRNA; actives raise or lower the signal;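 also: background control marker of the multiplexed CIS panel rather than a real target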
Outline: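 Internal background marker read-out: RT-PCR/capillary electrophoresis fluorescence of reporter transcripts from transiently transfected HepG2 cells after 24 h chemical exposure. Activity fitted bidirectionally relative to DMSO negative control.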

[15] = ATG_M_06_CIS: Attagene CIS-FACTORIAL HepG2 Assay for M06 Transcription Factor (Internal Marker) (AID 2282950); conditions: HepG2 Attagene CIS-FACTORIAL M06 internal marker reporter; actives raise or lower the signal
Outline: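 Read-out is fluorescence of labelled reporter cDNA fragments resolved by capillary electrophoresis after RT-PCR. Cells: HepG2 carrying transfected cis-promoter reporter units, treated 24 h. Gain or loss of signal fitted relative to DMSO.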

[16] = ATG_MRE_CIS: Attagene CIS-FACTORIAL HepG2 Assay for human Metal Responsive Element (MRE) (AID 2282954); conditions: HepG2 MRE cis-reporter transcription, Attagene multiplex; actives raise or lower the signal
Outline: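 After a 24 h chemical exposure, transiently transfected HepG2 cells yield RNA whose reporter sequences are amplified, FAM-labelled and sized by capillary electrophoresis. Curves are fitted bidirectionally relative to DMSO.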

[17] = target: Paired box protein Pax-6 (Homo sapiens) (UniProt P26367); assay: ATG_Pax6_CIS: Attagene CIS-FACTORIAL HepG2 Assay for human Paired Box 6 (PAX6) (AID 2282956); conditions: HepG2 CIS-FACTORIAL PAX6 reporter transcription, RNA readout; actives raise or lower the signal
Outline: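 After twenty-four hours of chemical exposure, transfected HepG2 cells are harvested for RNA. Cis-promoter reporter transcripts are amplified, fluorescently labelled and sized by capillary electrophoresis, with gain and loss of signal scored against DMSO.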

[18] = ATG_PXRE_CIS: Attagene CIS-FACTORIAL HepG2 Assay for human Pregnane X Receptor Element (PXRE) (AID 2282957); conditions: HepG2 Attagene CIS-FACTORIAL PXRE reporter, mRNA; actives raise or lower the signal
Outline: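 HepG2 cells transiently transfected with cis-element-driven multiplexed reporter units; after 24 h chemical exposure, reporter mRNA measured by RT-PCR, 6-FAM labelling, HpaI digestion and capillary electrophoresis. Bidirectional fitting relative to DMSO.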

[19] = target: Transcription factor Sp1 (Homo sapiens) (UniProt P08047); assay: ATG_Sp1_CIS: Attagene CIS-FACTORIAL HepG2 Assay for human Specificity Protein 1 (Sp1) (AID 2282961); conditions: HepG2 Sp1 cis-reporter transcription, actives raise or lower the signal
Outline: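 Chemicals are dosed onto HepG2 cells transfected with multiple cis-promoter reporter constructs, and after 24 h reporter RNA is reverse-transcribed, PCR-amplified and resolved by capillary electrophoresis for fluorescence quantitation; activity is scored up or down against DMSO.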

[20] = target: Signal transducer and activator of transcription 3 (Homo sapiens) (UniProt P40763); assay: ATG_STAT3_CIS: Attagene CIS-FACTORIAL HepG2 Assay for human Signal Transducer and Activator of Transcription 3 (STAT3) (AID 2282963); conditions: HepG2, Attagene cis-factorial STAT3 reporter transcription; actives raise or lower the signal
Outline: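 After a 24 h compound incubation, total RNA from MRTU-transfected HepG2 cells was converted to cDNA and reporter sequences PCR-amplified, labelled and profiled by capillary electrophoresis. Gain and loss of signal were referenced to DMSO.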

Measured: AC50

Chain of Transcription factor Sp1 (Homo sapiens) (P08047 whole entry, looked up): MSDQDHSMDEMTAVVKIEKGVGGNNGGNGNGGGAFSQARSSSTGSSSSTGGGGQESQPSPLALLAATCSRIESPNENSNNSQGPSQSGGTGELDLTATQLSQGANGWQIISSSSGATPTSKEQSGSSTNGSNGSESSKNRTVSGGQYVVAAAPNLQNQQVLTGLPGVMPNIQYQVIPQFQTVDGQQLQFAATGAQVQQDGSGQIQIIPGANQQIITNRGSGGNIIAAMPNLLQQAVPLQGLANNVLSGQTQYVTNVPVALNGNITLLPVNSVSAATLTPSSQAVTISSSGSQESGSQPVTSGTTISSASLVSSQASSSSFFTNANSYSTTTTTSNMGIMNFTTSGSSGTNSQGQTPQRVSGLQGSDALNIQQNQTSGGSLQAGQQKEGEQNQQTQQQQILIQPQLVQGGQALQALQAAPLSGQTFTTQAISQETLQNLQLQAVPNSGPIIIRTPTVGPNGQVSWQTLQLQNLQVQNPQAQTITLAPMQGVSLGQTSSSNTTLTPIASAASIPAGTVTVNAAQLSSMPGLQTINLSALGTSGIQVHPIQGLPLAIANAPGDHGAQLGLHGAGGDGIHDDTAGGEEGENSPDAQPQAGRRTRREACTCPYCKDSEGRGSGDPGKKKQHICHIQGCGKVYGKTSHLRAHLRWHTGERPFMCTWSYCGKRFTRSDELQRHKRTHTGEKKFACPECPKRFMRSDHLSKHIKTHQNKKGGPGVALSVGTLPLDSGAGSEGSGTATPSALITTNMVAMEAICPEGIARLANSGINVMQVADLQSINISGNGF
Chain of Hepatocyte nuclear factor 3-beta (Homo sapiens) (Q9Y261 whole entry, looked up): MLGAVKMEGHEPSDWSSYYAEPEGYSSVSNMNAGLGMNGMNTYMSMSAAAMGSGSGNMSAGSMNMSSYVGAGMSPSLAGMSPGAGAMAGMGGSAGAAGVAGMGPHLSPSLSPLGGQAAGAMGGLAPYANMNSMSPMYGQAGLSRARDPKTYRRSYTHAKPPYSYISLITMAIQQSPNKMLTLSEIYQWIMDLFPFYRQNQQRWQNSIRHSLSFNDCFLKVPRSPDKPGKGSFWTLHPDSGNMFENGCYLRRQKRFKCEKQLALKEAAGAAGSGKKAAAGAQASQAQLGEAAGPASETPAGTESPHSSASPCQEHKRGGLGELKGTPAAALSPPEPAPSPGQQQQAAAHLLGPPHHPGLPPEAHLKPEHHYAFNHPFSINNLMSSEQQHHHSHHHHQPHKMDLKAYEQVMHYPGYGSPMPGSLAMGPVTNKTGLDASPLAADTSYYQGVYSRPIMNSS
Chain of Signal transducer and activator of transcription 3 (Homo sapiens) (P40763 whole entry, looked up): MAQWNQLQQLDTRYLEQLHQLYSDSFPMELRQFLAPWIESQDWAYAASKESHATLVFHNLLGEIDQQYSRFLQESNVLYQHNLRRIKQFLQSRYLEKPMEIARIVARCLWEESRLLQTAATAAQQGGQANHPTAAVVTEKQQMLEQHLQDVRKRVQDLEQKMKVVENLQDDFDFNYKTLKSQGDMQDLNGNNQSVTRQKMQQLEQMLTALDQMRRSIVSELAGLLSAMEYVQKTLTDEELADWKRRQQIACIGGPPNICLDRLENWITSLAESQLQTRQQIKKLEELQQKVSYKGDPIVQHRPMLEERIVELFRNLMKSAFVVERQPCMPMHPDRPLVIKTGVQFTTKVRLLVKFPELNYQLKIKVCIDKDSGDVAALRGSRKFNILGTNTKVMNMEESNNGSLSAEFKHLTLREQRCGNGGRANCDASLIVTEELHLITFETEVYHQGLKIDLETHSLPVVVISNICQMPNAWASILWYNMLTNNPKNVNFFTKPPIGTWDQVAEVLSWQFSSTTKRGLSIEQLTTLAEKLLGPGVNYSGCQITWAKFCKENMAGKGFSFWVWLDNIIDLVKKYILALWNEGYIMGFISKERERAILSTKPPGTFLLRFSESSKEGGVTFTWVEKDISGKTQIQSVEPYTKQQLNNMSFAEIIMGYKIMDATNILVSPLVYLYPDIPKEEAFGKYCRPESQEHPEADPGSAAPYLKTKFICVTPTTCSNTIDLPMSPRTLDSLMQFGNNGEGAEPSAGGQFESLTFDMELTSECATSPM
Chain of Paired box protein Pax-6 (Homo sapiens) (P26367 whole entry, looked up): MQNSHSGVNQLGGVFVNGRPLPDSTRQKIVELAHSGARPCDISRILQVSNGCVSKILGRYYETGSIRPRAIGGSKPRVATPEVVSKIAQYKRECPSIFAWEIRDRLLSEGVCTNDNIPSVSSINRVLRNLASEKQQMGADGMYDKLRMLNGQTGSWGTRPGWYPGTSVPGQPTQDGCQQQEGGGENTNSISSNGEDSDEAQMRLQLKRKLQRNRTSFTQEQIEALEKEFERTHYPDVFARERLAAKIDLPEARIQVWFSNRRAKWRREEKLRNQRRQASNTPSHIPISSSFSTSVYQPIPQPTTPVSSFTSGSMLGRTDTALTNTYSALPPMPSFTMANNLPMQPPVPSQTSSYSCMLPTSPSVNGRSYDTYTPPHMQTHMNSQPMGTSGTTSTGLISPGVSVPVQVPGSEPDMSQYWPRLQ
Chain of Transcription factor E2F1 (Homo sapiens) (Q01094 whole entry, looked up): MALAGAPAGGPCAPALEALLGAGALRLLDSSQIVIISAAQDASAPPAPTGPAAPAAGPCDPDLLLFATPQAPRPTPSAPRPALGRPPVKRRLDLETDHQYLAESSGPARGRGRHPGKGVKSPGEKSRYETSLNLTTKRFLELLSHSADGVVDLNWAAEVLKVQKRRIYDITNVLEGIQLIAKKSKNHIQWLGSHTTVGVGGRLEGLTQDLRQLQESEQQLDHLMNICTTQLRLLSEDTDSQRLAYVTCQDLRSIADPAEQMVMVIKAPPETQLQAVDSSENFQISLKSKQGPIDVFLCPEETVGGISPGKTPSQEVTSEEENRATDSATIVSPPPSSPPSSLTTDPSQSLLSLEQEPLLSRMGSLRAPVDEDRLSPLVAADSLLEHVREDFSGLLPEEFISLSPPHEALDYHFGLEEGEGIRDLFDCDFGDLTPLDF

CCCCCCCCCCCC#N
active: [2] 148 µM | [3] 73.6 µM | [12] 163 µM | [16] 136 µM | [18] 27.8 µM | [19] 76.4 µM
inactive: all other assays above

CN1C(=O)CCS(=O)(=O)C1c1ccc(Cl)cc1 (stereo not given)
inactive: all assays above

CCCCNP(N)(N)=S
inactive: all assays above

O=C(CCN1CC1)OCC(CO)(COC(=O)CCN1CC1)COC(=O)CCN1CC1
inactive: all assays above

ClCCCCCCCl
inactive: all assays above

CCC(C)(C)O
inactive: all assays above

CC=Cc1ccc2c(c1)OCO2
inactive: all assays above

CCCCOP(=O)(O)OCCCC
inactive: all assays above

NNc1ccccc1
active: [18] 38.9 µM
inactive: all other assays above

CC(Cc1ccc(C(C)(C)C)cc1)CN1C[C@@H](C)O[C@@H](C)C1 (stereo not given in full)
active: [3] 40.6 µM | [16] 24.2 µM | [18] 4.18 µM
inactive: all other assays above

From PubChem BioAssay (EPA / NIEHS)
